# The whole screen tested about 77,000 compounds, of which about 4,600 (6%) were called active. Not shown: some 1% with an inconclusive outcome. For the sample, actives were picked, then their nearest neighbours and some compounds at random. Values without a mark were called inactive.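 How the source made its calls: active means mean inhibition above about 93%, with at least 55% of replicates each passing it (limit read from the data, passing the limit was not always enough); inconclusive means only one of those two conditions holds; inactive means neither condition holds.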
# Assay: T. cruzi intracellular proliferation inhibitors, primary screen, cell-based, beta-gal Tulahuen parasites, NIH3T3 host, luminescence (AID 624255)
# Conditions: T. cruzi beta-gal in NIH3T3, GalScreen luminescence, 90 h; at 8.34 µM; stronger effect = higher value
row,Structure (SMILES),inhibition
1,CC(C)NC(=O)N(C)C[C@H]1OCCCC[C@H](C)Oc2ccc(NC(=O)Nc3ccc(C(F)(F)F)cc3)cc2C(=O)N([C@H](C)CO)C[C@@H]1C,36.4%
2,Cc1ccccc1-c1ccc2c(c1)O[C@H](CN(C)C)[C@H](C)CN([C@@H](C)CO)S2(=O)=O,15.2%
3,Cc1noc(C)c1S(=O)(=O)N(C)C[C@@H]1Oc2ccc(NC(=O)Cn3cnnn3)cc2CC(=O)N([C@@H](C)CO)C[C@@H]1C,-16.4%
4,O=S(=O)(c1ccccc1)N1CC[C@@H]2[C@@H](CO)Nc3ccc(C#Cc4cccc(F)c4)cc3[C@@H]21,105% (active)
5,C[C@@H]1CCCCO[C@@H](CN(C)C(=O)Nc2cccc3ccccc23)[C@@H](C)CN([C@H](C)CO)C(=O)c2cc(NS(C)(=O)=O)ccc2O1,-3.68%
6,O=C(NC[C@@H]1[C@@H](c2ccccc2)[C@H](CO)N1C(=O)C1CCC1)NC1CCCC1,-28.8%
7,COc1ccc(C#Cc2ccc([C@@H]3[C@@H](CO)N4CCCCN(C(=O)c5ccncc5)C[C@@H]34)cc2)cc1,98.5% (active)
8,O=C(C[C@@H]1CC[C@@H]2[C@H](COC[C@@H](O)CN2S(=O)(=O)c2ccccc2)O1)NCC1CCCCC1,34.1%
9,CC=Cc1ccc2n(c1=O)C[C@@H]1[C@@H](CO)[C@H](C(=O)NCCc3ccccc3)N(C(C)=O)[C@H]21 (mixture of isomers),28.7%
10,C[C@H]1CN([C@@H](C)CO)C(=O)c2cccc(NC(=O)Nc3ccccc3)c2O[C@H]1CN(C)S(=O)(=O)c1ccc(F)cc1,-95%
11,C/C=C/c1cnc2c(c1)C(=O)N([C@H](C)CO)C[C@H](C)[C@@H](CN(C)C(=O)Nc1ccc(C(F)(F)F)cc1)O2,108%
12,COCC(=O)Nc1ccc2c(c1)C(=O)N(C)C[C@@H](OC)[C@@H](C)CN(CC1CCCCC1)[C@@H](C)CO2,5.52%
13,C[C@@H]1CN([C@H](C)CO)C(=O)c2cc(NS(=O)(=O)c3cccs3)ccc2O[C@@H](C)CCCCO[C@@H]1CN(C)S(=O)(=O)c1cccs1,-40.5%
14,CO[C@H]1CC[C@@H]2CCOc3c(C#N)cccc3C(=O)N(C)C[C@H](C)C(=O)N(C)C[C@H]1O2,30.6%
15,C[C@@H]1CN([C@H](C)CO)S(=O)(=O)c2ccc(-c3ccccc3)cc2O[C@H]1CN(C)C(=O)C1CCC1,55%
16,O=C(C[C@H]1C=C[C@H](NC(=O)Nc2ccccc2F)[C@@H](CO)O1)NCc1ccc(Cl)cc1,27.5%
17,CCC(=O)N1C[C@@H](C)[C@H](OC)CN(C)C(=O)c2ccc(NC(=O)Nc3ccccc3)cc2OC[C@@H]1C,13.5%
18,COc1cccc(NC(=O)N[C@@H]2CC[C@H](CC(=O)NCc3ccccn3)O[C@H]2CO)c1,-39.2%
19,C[C@H](CO)N1C[C@H](C)[C@@H](CN(C)Cc2ccccc2)Oc2ccc(NC(=O)Nc3ccc4c(c3)OCO4)cc2C1=O,8.73%

row,Structure (SMILES),inhibition
1,O=C(NCC1CC1)[C@@H]1[C@@H](CO)[C@@H]2Cn3c(ccc(-c4ccncc4)c3=O)[C@H]1N2Cc1nccs1,32.5%
2,COCC(=O)N(C)C[C@@H]1Oc2ncc(C#Cc3ccccc3OC)cc2C(=O)N([C@@H](C)CO)C[C@H]1C,113% (active)
3,COc1cccc(-c2ccc3n(c2=O)C[C@@H]2[C@@H](CO)[C@H](C(=O)N4CCCCC4)N[C@H]32)c1,13.4%
4,C[C@@H]1CN([C@H](C)CO)S(=O)(=O)c2ccc(C#CCC3CCCC3)cc2O[C@H]1CN(C)C(=O)CC1CC1,119% (active)
5,C[C@@H]1CCCCO[C@@H](CN(C)S(=O)(=O)c2ccc(F)cc2)[C@@H](C)CN([C@@H](C)CO)C(=O)c2cc(NS(=O)(=O)c3cccs3)ccc2O1,10.6%
6,COCC(=O)N1[C@H](CNC(=O)c2ccccn2)[C@H](c2ccccc2)[C@@H]1CO,26.4%
7,O=C(C[C@H]1CC[C@H]2[C@@H](COC[C@H](O)CN2C(=O)c2ccncc2)O1)NCc1cc(F)cc(F)c1,43.6%
8,Cc1ccc(-c2ccc3c(c2)O[C@H](CN(C)C)[C@@H](C)CN([C@H](C)CO)S3(=O)=O)cc1,107% (active)
9,O=C(C[C@@H]1C[C@@H]2c3cc(NC(=O)CC4CC4)ccc3O[C@@H]2[C@@H](CO)O1)NCCN1CCCCC1,-43.9%
10,CC(=O)Nc1ccc2c(c1)C(=O)N(C)[C@H]1CC[C@H](CC(=O)NCc3ccccc3Cl)O[C@H]1CO2,-40.6%
11,COc1ccc(-c2cn(CC[C@@H]3CC[C@@H](NS(=O)(=O)c4ccccc4C)[C@H](CO)O3)nn2)cc1,-38.7%
12,CN1c2ccc(-c3ccc(C#N)cc3)cc2[C@@H]2[C@@H](CCN2C(=O)C2CCCCC2)[C@H]1CO,50.3%
13,C[C@@H]1CN([C@H](C)CO)C(=O)Cc2cc(NC(=O)Nc3ccccc3)ccc2O[C@@H]1CN(C)Cc1ccc(C(F)(F)F)cc1,86.5%
14,CCCN(C)C[C@H]1OCCCC[C@@H](C)Oc2ccc(NC(=O)CCC(F)(F)F)cc2C(=O)N([C@H](C)CO)C[C@H]1C,67.3%
15,CCNC(=O)C[C@H]1CC[C@@H]2[C@H](COC[C@H](O)CN2S(=O)(=O)c2ccc(Oc3ccccc3)cc2)O1,2.89%
16,CC(C)NC(=O)N1CCCCN2[C@H](CO)[C@H](c3ccc(C#C[C@H](C)O)cc3)[C@H]2C1,90.4%
17,CCC(=O)N(C)C[C@H]1Oc2cc(C#CC3CC3)ccc2S(=O)(=O)N([C@@H](C)CO)C[C@@H]1C,3.97%
18,CCC(=O)NC[C@H]1[C@@H](c2ccc(C3=CCCC3)cc2)[C@@H](CO)N1C(=O)C1CC1,21.5%
19,CCC(=O)N1CCCCN2[C@H](CO)[C@@H](c3ccc(-c4cccnc4)cc3)[C@H]2C1,88.7%

row,Structure (SMILES),inhibition
1,O=C(Cc1ccncc1)Nc1ccc2c(c1)[C@@H]1C[C@H](CC(=O)N3CCCCC3)O[C@H](CO)[C@@H]1O2,14.2%
2,C[C@H](CO)N1C[C@H](C)[C@H](CN(C)C)Oc2cc(C#CC3CC3)ccc2S1(=O)=O,-175%
3,C[C@@H]1CN([C@H](C)CO)S(=O)(=O)c2ccc(C3=CCCC3)cc2O[C@H]1CN(C)C(=O)c1ccccc1,-0.873%
4,CC(C)CC#Cc1ccc2c(c1)O[C@H](CN(C)Cc1ccncc1)[C@H](C)CN([C@H](C)CO)S2(=O)=O,118% (active)
5,C[C@@H]1CN([C@@H](C)CO)C(=O)c2cc(NC(=O)Nc3ccc4c(c3)OCO4)ccc2O[C@@H](C)CCCCO[C@H]1CN(C)C(=O)Nc1ccc(C(F)(F)F)cc1,105% (active)
6,C[C@@H]1CN([C@H](C)CO)S(=O)(=O)c2ccc(C#CCN(C)C)cc2O[C@@H]1CN(C)C(=O)CN(C)C,-40.2%
7,CNC(=O)C[C@@H]1CC[C@@H]2[C@H](COc3ccc(NC(=O)c4cccs4)cc3C(=O)N2C)O1,9.57%
8,COc1cccc(S(=O)(=O)N2C[C@H](O)COC[C@H]3O[C@@H](CC(=O)N4CCN(c5ccccc5)CC4)CC[C@@H]32)c1,12.2%
9,CO[C@@H]1CC[C@@H]2CCOc3c(C#N)cccc3C(=O)N(C)C[C@@H](OC)[C@@H](C)C(=O)N(C)C[C@H]1O2,11.7%
10,CC(=O)N(C)C[C@H]1Oc2cc(C#CCN(C)C)ccc2S(=O)(=O)N([C@@H](C)CO)C[C@@H]1C,106% (active)
11,CCNC(=O)C[C@H]1CC[C@@H](NC(=O)C2CCOCC2)[C@@H](CO)O1,40%
12,CC(C)NC(=O)Nc1ccc2c(c1)C(=O)N(C)[C@H]1CC[C@H](CC(=O)NCC3CCCCC3)O[C@@H]1CO2,22.4%
13,O=C(NCc1ccccn1)[C@@H]1[C@@H](CO)[C@@H]2Cn3c(ccc(/C=C/c4ccccc4)c3=O)[C@H]1N2CC1CC1,110% (active)
14,C[C@@H]1CCCCO[C@@H](CN(C)Cc2ccc3c(c2)OCO3)[C@@H](C)CN([C@@H](C)CO)C(=O)c2cc(NC(=O)Nc3ccccc3)ccc2O1,99.9% (active)
15,CO[C@@H](CN(C)S(=O)(=O)c1cccc(Cl)c1)[C@H](C)CN([C@H](C)CO)S(=O)(=O)c1cccc(Cl)c1,71.5%
16,C[C@H](CO)N1C[C@H](C)[C@@H](CN(C)S(=O)(=O)c2cccs2)OCc2ccccc2-c2ccccc2C1=O,24.1%
17,CCC(=O)N1[C@@H](CO)[C@@H]2c3ccccc3N(C(=O)c3ccccc3F)C[C@@H]21,6.74%
18,COc1cccc(S(=O)(=O)N2CCCCN3[C@H](CO)[C@H](c4ccc(C#CC5CC5)cc4)[C@H]3C2)c1,118% (active)
19,Cn1cnc(S(=O)(=O)N2C[C@@H](O)COC[C@H]3O[C@H](CC(=O)N4CCN(c5ccccc5)CC4)CC[C@@H]32)c1,-64.3%

# From PubChem BioAssay AID624255 (Broad Institute, 2012)
